Measured values taken from the supplement of paper PMC4723716.

Tested on: Plasmodium falciparum NF54 gametocytes
Experiment: viability index relative to DMSO control (fraction); higher = less gametocyte killing
Details: 12.5 µM, incubation time: 72 h
Outline: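 In 384-well plates, compound at 12.5 µM was incubated for 72 hr at 37°C under low oxygen with P. falciparum NF54 gametocytes of each stage (I–V) at 0.50% gametocytemia and 1.25% hematocrit in 40 µl of serum-containing medium. Staining used 5 µl of 5 µM MitoTracker Red CMXRos for 20 min, then 5 µl was moved into 40 µl of 500 nM dye in serum-free medium and imaged after 30 min. Dividing the gametocyte particle count by the plate mean of solvent-only wells gave the viability index.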

[1] = gametocyte stage: Stage I viability index
[2] = gametocyte stage: Stage II viability index
[3] = gametocyte stage: Stage III viability index
[4] = gametocyte stage: Stage IV viability index
[5] = gametocyte stage: Stage V viability index

COc1cc(OC)c(N(C)C(=O)c2cc3c(s2)-c2ccccc2S(=O)(=O)C3)cc1Cl
viability index [1]: 0.00884 | viability index [2]: 0.00676 | viability index [3]: 0.0212 | viability index [4]: 0.131 | viability index [5]: 0.022

O=C1CC(O)(C(F)(F)C(F)(F)F)Oc2ccccc21 (stereo not given)
viability index [1]: 1.22 | viability index [2]: 0.957 | viability index [3]: 1.2 | viability index [4]: 1.19 | viability index [5]: 0.813

CC1CCN(Cc2c(O)ccc3cc(-c4nc5ccccc5s4)c(=O)oc23)CC1
viability index [1]: 0.706 | viability index [2]: 0.705 | viability index [3]: 0.925 | viability index [4]: 0.864 | viability index [5]: 1

COCCN(C(=O)Cc1cccs1)C(C(=O)NCc1ccc(OC)cc1)c1ccc(C(C)C)cc1 (stereo not given)
viability index [1]: 0.846 | viability index [2]: 0.801 | viability index [3]: 1.18 | viability index [4]: 1.11 | viability index [5]: 0.967

CC(=O)c1sc(NC(=O)Nc2ccc(C)cc2C)nc1C
viability index [1]: 0.271 | viability index [2]: 0.455 | viability index [3]: 0.673 | viability index [4]: 0.801 | viability index [5]: 0.714

Cc1cc(=O)oc2c1ccc1oc(C(=O)c3ccccc3)c(C)c12
viability index [1]: 0.948 | viability index [2]: 1 | viability index [3]: 0.867 | viability index [4]: 0.972 | viability index [5]: 1.01

CCOc1cc2c(cc1OCC)C(c1cc(OC)c(O)cc1Cl)NCC2 (stereo not given)
viability index [1]: 0.0243 | viability index [2]: 0.0957 | viability index [3]: 0.513 | viability index [4]: 0.723 | viability index [5]: 0.626

N=c1n(CCN2CCCCC2)c2ccccc2n1CC(=O)c1ccc(Cl)c(Cl)c1
viability index [1]: 0.115 | viability index [2]: 0.281 | viability index [3]: 0.848 | viability index [4]: 0.886 | viability index [5]: 0.753

OC(CNC1CCCC1)Cn1c2ccccc2c2ccccc21 (stereo not given)
viability index [1]: 0.0475 | viability index [2]: 0.0783 | viability index [3]: 0.181 | viability index [4]: 0.286 | viability index [5]: 0.22

CCOC(=O)C1=CN(C)C=C(C(=O)OCC)C1c1cc(Br)c(OCC)c(OC)c1
viability index [1]: 0.042 | viability index [2]: 0.0216 | viability index [3]: 0.0421 | viability index [4]: 0.161 | viability index [5]: 0.117

CCN(CC)CCNc1ncnc2c1[nH]c1ccc(Br)cc12
viability index [1]: 0.0398 | viability index [2]: 0.36 | viability index [3]: 0.635 | viability index [4]: 0.641 | viability index [5]: 0.396

CC(C)(C)c1ccc(C2CC3=Nc4ccccc4N(C(=O)c4ccccc4Cl)C(c4ccc(F)cc4)C3=C(O)C2)cc1 (stereo not given)
viability index [1]: 0.278 | viability index [2]: 0.223 | viability index [3]: 0.472 | viability index [4]: 0.503 | viability index [5]: 0.429

Cc1ccccc1OCCSc1nc2ccc(NC(=O)c3cccs3)cc2s1
viability index [1]: 1.13 | viability index [2]: 0.918 | viability index [3]: 1.08 | viability index [4]: 0.927 | viability index [5]: 1.27

Cc1cc(C)cc(Nc2cc(C)nc3nc(C(F)(F)F)nn23)c1
viability index [1]: 1.02 | viability index [2]: 1.07 | viability index [3]: 1.18 | viability index [4]: 0.869 | viability index [5]: 0.835

c1ccc2c(NCCc3c[nH]c4ccccc34)c3ccccc3nc2c1
viability index [1]: 0.145 | viability index [2]: 0.22 | viability index [3]: 0.609 | viability index [4]: 0.687 | viability index [5]: 0.675

O=C1C2=C(Nc3ccccc3SC2c2ccccc2)c2ccccc21 (stereo not given)
viability index [1]: 0.678 | viability index [2]: 0.794 | viability index [3]: 0.742 | viability index [4]: 0.623 | viability index [5]: 0.662

CCn1c(CN2CCN(Cc3ccccc3)CC2)nc2cc(NC(=O)c3cccs3)ccc21
viability index [1]: 0.701 | viability index [2]: 0.837 | viability index [3]: 0.924 | viability index [4]: 0.967 | viability index [5]: 1.05

CCCCCCn1c(=N)n(CC(O)COc2cccc(C)c2)c2ccccc21 (stereo not given)
viability index [1]: 0.0787 | viability index [2]: 0.0425 | viability index [3]: 0.0828 | viability index [4]: 0.149 | viability index [5]: 0.0779

C[n+]1c2ccccc2nc2ccc(NCCO)cc21
viability index [1]: 0.0398 | viability index [2]: 0.302 | viability index [3]: 0.595 | viability index [4]: 0.824 | viability index [5]: 1.03

CCOc1ccccc1NC(=O)CN1CCN(C(=O)c2ccco2)CC1
viability index [1]: 1.06 | viability index [2]: 1 | viability index [3]: 1.07 | viability index [4]: 0.959 | viability index [5]: 1.1

Clc1cc(Br)ccc1-c1ccc(CNCC2CCNCC2)o1
viability index [1]: 0.0166 | viability index [2]: 0.0135 | viability index [3]: 0.0099 | viability index [4]: 0.0152 | viability index [5]: 0.033

COc1ccc(C=C2SC(Nc3ccccc3)=NC2=O)cc1
viability index [1]: 1.03 | viability index [2]: 0.768 | viability index [3]: 0.663 | viability index [4]: 0.791 | viability index [5]: 0.727

CCOc1ccc(-c2nonc2NC(=O)c2cccc(C)c2)cc1OCC
viability index [1]: 0.0619 | viability index [2]: 0.0773 | viability index [3]: 0.0679 | viability index [4]: 0.222 | viability index [5]: 0.626

Cc1cc(Nc2ccc(OCc3ccccc3)cc2)nc2cc(O)ccc12
viability index [1]: 0.332 | viability index [2]: 0.199 | viability index [3]: 0.468 | viability index [4]: 0.487 | viability index [5]: 0.481

Cc1cc(Nc2ccc3ccccc3c2)n2ncnc2n1
viability index [1]: 0.567 | viability index [2]: 0.521 | viability index [3]: 0.755 | viability index [4]: 0.79 | viability index [5]: 0.626

c1ccc(-c2ccc(-c3nc4ccccc4[nH]3)cc2)cc1
viability index [1]: 0.527 | viability index [2]: 0.768 | viability index [3]: 0.867 | viability index [4]: 0.784 | viability index [5]: 0.967
